Reference: the supplement of paper PMC12669032
Unmarked numbers belong to inactive results.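 How the source made its calls: active = AUC reduced over 20% with Padj below 0.05 in at least 2 of 3 replicates; inactive = otherwise.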

Legend:
Assay in all cases: growth AUC relative to DMSO control (median of replicates) (fraction); higher = more growth (less inhibition), active = hit call of the paper
Conditions in all cases: 20 µM; 24 h
[1] = tested on: Coprococcus comes
Outline: (§1)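 Three biological replicates, each grown on a separate day, were combined as a median for every value. In each, a gut bacterial monoculture in mGAM started at OD600 0.05 and grew anaerobically at 37 °C with 20 µM compound (1% DMSO), with OD600 read hourly over 24 h. Area under the growth curve was normalised against the plate median of solvent-only wells, or against row and column medians on the industrial chemical plate, after the minimum OD was set to 0.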

[2] = tested on: Escherichia coli ED1a
Outline: as §1

[3] = tested on: Escherichia coli IAI1
Outline: as §1

[4] = tested on: Eubacterium rectale
Outline: as §1

[5] = tested on: Fusobacterium nucleatum subsp. animalis
Outline: as §1

[6] = tested on: Lactobacillus gasseri
Outline: as §1

[7] = tested on: Lactobacillus paracasei
Outline: as §1

[8] = tested on: Odoribacter splanchnicus
Outline: as §1

[9] = tested on: Parabacteroides distasonis
Outline: as §1

[10] = tested on: Parabacteroides merdae
Outline: as §1

[11] = tested on: Roseburia intestinalis
Outline: as §1

[12] = tested on: Streptococcus salivarius
Outline: as §1

Compound | growth AUC [1] | growth AUC [2] | growth AUC [3] | growth AUC [4] | growth AUC [5] | growth AUC [6] | growth AUC [7] | growth AUC [8] | growth AUC [9] | growth AUC [10] | growth AUC [11] | growth AUC [12]
C[S+](C)CCC(=O)O.[Cl-] | 0.97 | 0.985 | 1.01 | 0.923 | 0.939 | 1.08 | 1.01 | 0.979 | 0.959 | 1.02 | 1.01 | 0.994
CCc1nc2ncnn2c(N)c1CCCC(=O)O.Cl | 1.02 | 1.02 | 1.05 | 1.07 | 1.13 | 0.975 | 1.1 | 0.952 | 0.991 | 0.997 | 0.991 | 1.01
CCCCCCCCCCCC[N+](C)(C)Cc1ccc(CC)cc1.[Cl-] | 0.374 (active) | 0.981 | 0.945 | 0.863 | 0.902 | 0.651 (active) | 0.708 | 0.973 | 0.671 (active) | 0.708 (active) | 0.0285 (active) | 1.03
CCSC(=O)COc1ccc(Cl)cc1C | 0.981 | 0.973 | 0.986 | 1.03 | 1 | 0.874 | 1.08 | 0.901 | 1.05 | 0.992 | 0.969 | 0.915
CCOCCOC(=O)C(C)Oc1ccc(Oc2ncc(C(F)(F)F)cc2Cl)cc1 (stereo unspecified) | 0.989 | 0.996 | 0.986 | 1.05 | 1.05 | 0.952 | 1.02 | 1.07 | 0.859 | 0.991 | 0.953 | 0.959
CCCCCCCCSCCO | 0.974 | 0.955 | 0.936 | 1.04 | 0.902 | 0.94 | 0.93 | 1.03 | 0.915 | 0.966 | 0.944 | 0.959
CCCCCCCCc1c(CC)nc2ncnn2c1N | 1.01 | 0.986 | 0.978 | 0.988 | 1.04 | 0.904 | 0.931 | 0.989 | 0.946 | 0.964 | 0.948 | 0.985
C=O | 0.998 | 1.03 | 0.999 | 0.921 | 1 | 1.04 | 1.06 | 1.03 | 1.03 | 1.03 | 1.1 | 1
CCCN(CCOc1c(Cl)cc(Cl)cc1Cl)C(N)=O | 1 | 1.01 | 0.985 | 1 | 0.935 | 0.946 | 0.851 | 0.978 | 0.949 | 0.977 | 0.939 | 0.972
O=[N+]([O-])c1ccc(Oc2c(Cl)cc(Cl)cc2Cl)cc1 | 0.95 | 1.01 | 1.03 | 1.02 | 1.05 | 0.874 | 1.05 | 1.03 | 0.623 (active) | 0.899 | 1.02 | 1.03
O=C=NC1CCC(CC2CCC(N=C=O)CC2)CC1 (stereo unspecified) | 1.08 | 1.02 | 1.03 | 0.973 | 1.05 | 0.921 | 1.12 | 1.06 | 1 | 1.02 | 1.06 | 1.01
COC(=O)c1c(Cl)c(Cl)c(C(=O)OC)c(Cl)c1Cl | 1.05 | 0.979 | 0.995 | 1.16 | 0.963 | 0.974 | 0.982 | 1.1 | 0.979 | 1.01 | 0.964 | 0.962
COCCN(C(=O)CO)c1c(C)cccc1C(=O)O | 0.972 | 0.976 | 0.956 | 1.09 | 0.968 | 0.811 | 0.996 | 1 | 0.904 | 0.986 | 1.01 | 0.965
